Source: PubChem
This is a sample that favours compounds with a hit; in the whole collection about 21% have one here.
Pf growth 48h: P. falciparum growth inhibition at 48 hours (one generation); P. falciparum luciferase growth in erythrocytes, 48 h; Potency, µM (highest dose often 28.7 µM), inactives show at the top dose activity change, negative = inhibition, actives largely listed as inhibitors; 5.9% of 310,000 active; AID 504832; further: potency means the concentration at half of the fitted maximal effect; on the % scale 0 is the no-effect control and ±100 the full control effect
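Luciferase-expressing P. falciparum in infected erythrocytes (2% hematocrit, 0.1% parasitemia final) in RPMI 1640/0.5% Albumax were exposed to compound for 48 hours at 37 C, 5% CO2; growth read as luminescence.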
CHX counter: counter-screen for Shiga toxin inhibitors: cycloheximide protein synthesis inhibition; AID 2314; 12% of 300,000 active; cell reporter, cycloheximide protein synthesis inhibition counterscreen; max response, %; in the data active means max response mostly above about 13%, no sharp cut-off; inactive means mostly below about 14%; further: read at 38.3 µM for the half of the compounds with a filed dose; 0% is about no effect
Shiga inhibitor: Shiga toxin inhibition; Vero cells, Shiga toxin protein synthesis inhibition reporter; inhibition, % at 38.7 µM; 9.2% of 290,000 active; in the data active means inhibition mostly above about 28%, no sharp cut-off; inactive means mostly below about 43%; further: 0% is about no effect
Pf growth 96h: inhibits malaria parasite growth, 96 h. P. falciparum luciferase reporter growth, 96 h. Potency, µM (highest dose often 28.7 µM), without a hit: at the top dose activity change, negative = inhibition, hits mostly inhibitors. 6.9% of 320,000 active. AID 504834; further: potency means the concentration at half of the fitted maximal effect; on the % scale 0 is the no-effect control and ±100 the full control effect
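Two parasite generations (96 h, 37 C, 5% CO2) of compound exposure in infected erythrocytes (0.05% parasitemia, 2% hematocrit). Luciferase-reporter P. falciparum; decreased luminescence indicates inhibited growth, aimed at apicoplast-acting delayed death.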
NS1 inh: inhibitors of influenza NS1 protein function; AID 2326; 0.4% of 270,000 active; Potency, µM (titrated, usually from 46.1 µM), without a hit: at the highest dose activity, positive = more growth; calls by dose curve; further: potency means the concentration at half of the fitted maximal effect; actives are rising curves; nearly all actives have a fitted effect of over 50% in size
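Read-out: OD600 growth recovery of NS1-expressing budding yeast. Cells grown overnight at 30C in -URA glucose medium, washed, resuspended and diluted 1:100 in 2% galactose assay medium, pH 6.0. Same strain lacking NS1 served as positive control.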
FBPA Giardia inh: blocks Giardia fructose-bisphosphate aldolase activity; A8B2U2; purified Giardia FBPA; Potency, µM (top dose mostly 59.6 µM), for inactives: at the top dose activity, negative = inhibition, hits mostly inhibitors; 0.71% of 290,000 active; AID 2451; further: potency means the concentration at half of the fitted maximal effect; on the % scale 0 is the no-effect control and ±100 the full control effect; nearly all actives have a fitted effect of over 55% in size
Target sequence (A8B2U2 whole entry, looked up): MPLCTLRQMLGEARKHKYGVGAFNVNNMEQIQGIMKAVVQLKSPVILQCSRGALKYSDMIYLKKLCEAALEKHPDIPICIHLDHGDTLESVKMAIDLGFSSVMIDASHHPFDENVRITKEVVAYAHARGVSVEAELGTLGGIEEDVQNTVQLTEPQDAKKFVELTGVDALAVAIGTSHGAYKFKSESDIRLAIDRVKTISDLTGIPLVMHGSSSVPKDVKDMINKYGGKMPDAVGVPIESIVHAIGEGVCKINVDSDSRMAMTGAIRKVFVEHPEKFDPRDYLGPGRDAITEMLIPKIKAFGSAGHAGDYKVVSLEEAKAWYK
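40 nM FBPA preincubated 10 min at RT with compound (up to 57.5 uM final), then substrate plus GAPDH/TPI/NAD/arsenate coupling and diaphorase/resazurin added. Fluorescence read after 20 min at RT, 525/598 nm.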
* = called active by the depositor; ? = inconclusive; . = no result shown; + = active, no number; [ ] = another dose, or the depositor's remark. Unless noted, the call rests on the fitted dose curve; in most records, active means well fitted curve in the direction sought with a large enough effect; inconclusive means small, poorly fitted or top-dose-only effect, or another doubt; inactive means no such curve, though single readings can be large; an effect the other way counts as inactive or inconclusive.

SMILES	Pf growth 48h	CHX counter	Shiga inhibitor	Pf growth 96h	NS1 inh	FBPA Giardia inh
CNC(=O)c1c(NC(=O)C(C)C)sc2c1CCC2	2.3µM*	-5	-2	-9%	-12%	-7%
CCOC(=O)c1[nH]c(C)c(C(=O)c2ccc(C)cc2)c1C	.	27	37	86%	9%	-1%
CCCC1(C(=O)OC)C=C2C(=C(c3ccccc3)C(=O)C2C)CN1 (stereo unspecified)	.	.	.	.	.	-20%
O=C1CC(/C=C/c2ccccc2)=Nc2ccccc2N1	73%	30*	58*	17%	5%	1%
O=C(CCN1CCCCC1)c1csc2ccccc12	.	.	.	.	-17%	.
CCOC(=O)CN(C(=O)COc1nc(-c2ccccc2)cc(C)c1C#N)c1ccccc1	?	-1	7	?	-2%	7%
Cc1[nH]c2ccccc2c1C(=O)CCl	?	-1	-1	10µM*	7%	-2%
COc1ccc(-c2nn(-c3ccccc3)cc2C(=O)Nc2ccc(C(=O)O)cc2)cc1	-15%	-4	-7	?	4%	-14%
CCNC(=S)N(Cc1cc2cc(C)cc(C)c2[nH]c1=O)C1CCCC1	?	-3	-6	6.6µM*	9%	6%
COCCCn1c(=O)c2sccc2n2c(CCCC(=O)NCc3cccc(OC)c3)nnc12	?	-1	4	?	2%	.
CC1CCC2C(=O)N3CCCC3C(=O)N2C1c1ccc(Br)cc1 (stereo unspecified)	.	.	.	.	.	-3%[12.9 µM]
CCN(CC)c1ccc(NC(=S)Nc2ccc(F)cc2)cc1	?	27*	48*	4%	.	?
CCOc1nc(NCc2ccco2)nc(Nc2ccc(OC)cc2)n1	-19%	27*	28	.	-12%	-6%
CCCOC(=O)c1ccc(NC(=O)CCOc2ccccc2)cc1	.	13*	22	-19%	-66%	-4%
Cc1cc(C(=O)COc2ccc(Cl)cc2Br)c(C)n1C	104%	22*	41	-1%	-10%	-1%
CCC(C)n1cnc2c(c1=O)c1nc3ccccc3nc1n2-c1ccc2c(c1)OCCO2 (stereo unspecified)	14%	-1	3	13µM*	-44%	-3%
Cc1ccc(S(=O)(=O)N2CCN(C(=O)c3cccs3)CC2)c(C)c1	-16%	-9	-1	29%	.	12%
COc1ccc(-c2noc(CCN3C(=O)c4ccccc4C3=O)n2)cc1OC	13%	-2	-3	38%	-26%	-1%
COc1cccc(NC(=O)CSc2nc3ccccc3c3nc4ccccc4n23)c1	13µM*	5	-5	14%	-10%	6%
CCOc1ccc(Nc2nc(NCC3CCCO3)c3ccccc3n2)cc1 (stereo unspecified)	1.2µM*	14	17	-19%	.	-10%
CC(=O)n1c2c(c3ccccc31)OC(N)=C(C#N)C2c1ccc(C(C)C)cc1 (stereo unspecified)	21%	46*	83*	91%	-29%	?
Cc1cccc(NC(=O)COc2ccc(Br)cc2/C=N/O)c1	217%	75*	121*	?	-11%	1%
Cc1nc(NC(=O)c2ccc(Br)o2)sc1C	.	45*	63*	188%	-62%	-8%
N#CCSc1nc2ccccc2c2nc3ccccc3n12	?	5	+	7.4µM*	-21%	-2%
CCOC(=O)c1c(S(=O)(=O)Nc2ccccn2)c(C)n(C)c1C	4%	-1	-11	?	4%	-3%
SMILES	Pf growth 48h	CHX counter	Shiga inhibitor	Pf growth 96h	NS1 inh	FBPA Giardia inh
O=C(N/N=C/c1ccncc1)c1cc(-c2ccc(Br)s2)[nH]n1	?	32*	40	12µM*	-7%	-14%
CC1CCN(C(=O)C2CCC(CNS(=O)(=O)c3cccc4cccnc34)CC2)CC1 (stereo unspecified)	.	-2	-8	9.3µM*	-1%	10%
CCOC(=O)c1c(NC(NC(C)=O)C(Cl)(Cl)Cl)sc2c1CCCC2 (stereo unspecified)	?	6	15	?	-18%	-6%
O=[N+]([O-])c1ccc(NN=C2c3ccccc3Cc3ccccc32)c([N+](=O)[O-])c1	.	.	.	.	-8%	.
COc1ccc(S(=O)(=O)N2CCCCC2)cc1NC(=O)CCCOc1ccc(C)cc1	10µM*	.	.	?	.	.
CC(=O)c1ccc(N2CCN(S(=O)(=O)c3cc4c(cc3C)NC(=O)CO4)CC2)cc1	?	-13	-10	20%	17%	.
Cn1c(CCc2ccc(N)cc2)nc2ccccc21	133%	32*	60	32%	-1%	-6%
COc1cc(C)c(Cc2cnc(N)nc2N)cc1OC	3.8µM*	-6	10	2.7µM*	.	4%
CC(=O)Nc1ccc(S(=O)(=O)N2CCN(c3nnnn3-c3ccccc3)CC2)cc1	-26%	-1	4	69%	6%	1%
CCOc1ccccc1/C=C/c1onc(C)c1S(=O)(=O)N1CCC(C(=O)NC)CC1	?	-3	-1	-24%	9%	-6%
O=C(CC1(O)C(=O)Nc2ccccc21)c1ccc(-n2cnnn2)cc1 (stereo unspecified)	16%	24*	28	?	.	3%
Cc1ccccc1-n1nc2c(c1NC(=O)C(C)(C)C)CS(=O)(=O)C2	11%	1	-1	3%	1%	7%
CCOC(=O)c1c(C)n(C)c2cc(Br)c(OC)cc12	7%	-2	-4	48%	-1%	0%
O=C(NCCCN1CCOCC1)c1ccc2c(c1)N(Cc1cccc(Cl)c1)C(=O)CS2	?	-7	-13	-16%	-2%	5%
COc1ccccc1CNC(=O)C(=O)NCC1OCCCN1S(=O)(=O)c1cccs1 (stereo unspecified)	?	-3	12	-23%	2%	1%
COc1ccc(NC(=O)C2=C(C)NC(=S)NC2c2ccc(O)c(OC)c2)cc1 (stereo unspecified)	10%	1	-12	-19%	7%	-6%
O=C(/C=C/C=C/c1ccccc1)c1ccco1	144%	51*	103*	13%	-11%	-1%
Cc1ccccc1C(=O)NNC(=O)c1ccc(F)cc1	63%	20*	62	149%	9%	1%
Cc1onc(-c2c(F)cccc2Cl)c1C(=O)N(C)CCc1ccccn1	90%	9	-10	4%	-5%	.
Cc1cc(C)cc(NC(=O)CSc2nnc(-c3ccc(S(=O)(=O)N4CCCC4)cc3)o2)c1	?	-3	-3	5.2µM*	-1%	3%
Cc1ccc(CSc2ccc3nnc(-c4ccccn4)n3n2)cc1	2.9µM*	0	-10	10µM*	.	0%
O=C(/C=C/c1ccc(O)c(O)c1)NC(=O)c1ccccc1O	73%	15	24	150%	5%	?
